Screen size: about 5,500 compounds; about 2,000 (36%) were called active. Another 18% or so got no clear call; they are omitted. Cut-off read from the data, not from the text of the source: active = normalized growth mostly below about 0.91 (no sharp cut-off); inconclusive = no clear call, values can overlap the other calls; inactive = mostly above about 0.92. Some of the results follow.
Assay: chemical genetic growth profiling, strain panel (AID 1159580);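 note: tested at 20 µM; growth read once vehicle control cultures reached saturation at 30 °C; 1 = growth at the plate median or of vehicle wells; lower values mean less growth of the strain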
Conditions: S. cerevisiae deletion strains, growth OD

Measured: normalized growth

O=C(O)CCCCCCCC(O)C(O)CCCCCCO (stereo not given)
inactive: locus YHR030C, strain SLT2, stronger effect = lower value 1.02 | locus YHR079C, strain IRE1, stronger effect = lower value 1.01 | locus YJL095W, strain BCK1, stronger effect = lower value 1 | locus YJR066W, strain TOR1, stronger effect = lower value 0.935 | locus YLR113W, strain HOG1, stronger effect = lower value 0.987 | locus YNL183C, strain NPR1, stronger effect = lower value 0.954 | locus YOR231W, strain MKK1, stronger effect = lower value 0.991 | locus YPL256C, strain CLN2, stronger effect = lower value 1.01

Cn1cnc2c(NCc3ccccc3)nc(NCCO)nc21
inactive: locus YAL013W, strain DEP1, stronger effect = lower value 0.989 | locus YAL040C, strain CLN3, stronger effect = lower value 1.08 | locus YCL061C, strain MRC1 (second series), stronger effect = lower value 0.99 | locus YDR150W, strain NUM1, stronger effect = lower value 0.998 | locus YDR363W, strain ESC2, stronger effect = lower value 1.01 | locus YER002W, strain NOP16, stronger effect = lower value 1.05 | locus YGR078C, strain PAC10, stronger effect = lower value 0.988 | locus YGR229C, strain SMI1, stronger effect = lower value 0.991 | locus YJR075W, strain HOC1, stronger effect = lower value 0.981 | locus YMR263W, strain SAP30, stronger effect = lower value 0.984 | locus YMR307W, strain GAS1, stronger effect = lower value 1 | locus YNL175C, strain NOP13, stronger effect = lower value 1 | locus YNL197C, strain WHI3, stronger effect = lower value 0.982 | locus YNL224C, strain SQS1, stronger effect = lower value 1 | locus YNL322C, strain KRE1, stronger effect = lower value 0.992 | locus YOR083W, strain WHI5 (second series), stronger effect = lower value 0.988 | locus YPL055C, strain LGE1, stronger effect = lower value 1

Source: PubChem BioAssay AID1159580 (chemical genetic matrix, 2015)
